Data reported in the supplement of paper PMC4466140.

B1: unnamed (peptide)
chain: NPLPKEPRLPKRKVA

Each binder was assayed against AgAbp1 (assay: SPOT peptide array binding signal intensity (averaged, normalized) (arbitrary units (background-subtracted, floor 0; scale differs between SH3 domains)); higher = stronger binding of the SH3 domain to the peptide).
In short: (§1)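 Detection of bound protein relied on anti-GST antibody, an HRP anti-mouse secondary and luminol, with imaging and quantification in Genespotter. The bound protein was GST-fused SH3 domains from four yeast species, incubated at 10 μg/ml overnight at 4°C in TBS-based blocking buffer on cellulose membranes carrying synthetic 15-mer peptides with cysteines replaced by serines. Binding signal is normalized, background-subtracted spot intensity averaged over replicates, in arbitrary units that differ between domains.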

Row | Binder | SPOT peptide array binding signal intensity
1 | B1 | 16

Each binder was assayed against AgBbc1 in the same assay as above.
In short: as §1

Row | Binder | SPOT peptide array binding signal intensity
2 | B1 | 254

These binders were tested against AgBem1-D1 in the same assay as above.
In short: as §1

Row | Binder | SPOT peptide array binding signal intensity
3 | B1 | 66.5

The binders below were run against AgBzz1-D1 in the same assay as above.
In short: as §1

Row | Binder | SPOT peptide array binding signal intensity
4 | B1 | 48

Each binder was assayed against AgBzz1-D2 in the same assay as above.
In short: as §1

Row | Binder | SPOT peptide array binding signal intensity
5 | B1 | 78.5

These binders were tested against AgCyk3 in the same assay as above.
In short: as §1

Row | Binder | SPOT peptide array binding signal intensity
6 | B1 | 1

The binders below were run against AgFus1 in the same assay as above.
In short: as §1

Row | Binder | SPOT peptide array binding signal intensity
7 | B1 | 20

The binders below were run against AgHof1 in the same assay as above.
In short: as §1

Row | Binder | SPOT peptide array binding signal intensity
8 | B1 | 28

What follows are binders tested against AgHse1 in the same assay as above.
In short: as §1

Row | Binder | SPOT peptide array binding signal intensity
9 | B1 | 134

Each binder was assayed against AgLsb1 in the same assay as above.
In short: as §1

Row | Binder | SPOT peptide array binding signal intensity
10 | B1 | 3.25

What follows are binders tested against AgLsb4 in the same assay as above.
In short: as §1

Row | Binder | SPOT peptide array binding signal intensity
11 | B1 | 2040

What follows are binders tested against AgMyo5 in the same assay as above.
In short: as §1

Row | Binder | SPOT peptide array binding signal intensity
12 | B1 | ≤ 0

Each binder was assayed against AgNbp2 in the same assay as above.
In short: as §1

Row | Binder | SPOT peptide array binding signal intensity
13 | B1 | 25

Each binder was assayed against AgRvs167 in the same assay as above.
In short: as §1

Row | Binder | SPOT peptide array binding signal intensity
14 | B1 | 23

These binders were tested against AgSho1 in the same assay as above.
In short: as §1

Row | Binder | SPOT peptide array binding signal intensity
15 | B1 | 37

These binders were tested against AgSla1-D1-D2 in the same assay as above.
In short: as §1

Row | Binder | SPOT peptide array binding signal intensity
16 | B1 | 28

The binders below were run against AgSla1-D3 in the same assay as above.
In short: as §1

Row | Binder | SPOT peptide array binding signal intensity
17 | B1 | 9

What follows are binders tested against CaAbp1-D1 in the same assay as above.
In short: as §1

Row | Binder | SPOT peptide array binding signal intensity
18 | B1 | 655

The binders below were run against CaAbp1-D2 in the same assay as above.
In short: as §1

Row | Binder | SPOT peptide array binding signal intensity
19 | B1 | 376

The binders below were run against CaBbc1 in the same assay as above.
In short: as §1

Row | Binder | SPOT peptide array binding signal intensity
20 | B1 | 1010

What follows are binders tested against CaBem1-D1 in the same assay as above.
In short: as §1

Row | Binder | SPOT peptide array binding signal intensity
21 | B1 | 30

What follows are binders tested against CaBzz1-D1 in the same assay as above.
In short: as §1

Row | Binder | SPOT peptide array binding signal intensity
22 | B1 | 122

The binders below were run against CaBzz1-D2 in the same assay as above.
In short: as §1

Row | Binder | SPOT peptide array binding signal intensity
23 | B1 | 95.5

What follows are binders tested against CaCyk3 in the same assay as above.
In short: as §1

Row | Binder | SPOT peptide array binding signal intensity
24 | B1 | 6.5

Each binder was assayed against CaFus1 in the same assay as above.
In short: as §1

Row | Binder | SPOT peptide array binding signal intensity
25 | B1 | 190

These binders were tested against CaHof1 in the same assay as above.
In short: as §1

Row | Binder | SPOT peptide array binding signal intensity
26 | B1 | 2

The binders below were run against CaHse1 in the same assay as above.
In short: as §1

Row | Binder | SPOT peptide array binding signal intensity
27 | B1 | 10.8

These binders were tested against CaLsb1 in the same assay as above.
In short: as §1

Row | Binder | SPOT peptide array binding signal intensity
28 | B1 | 4

The binders below were run against CaLsb4 in the same assay as above.
In short: as §1

Row | Binder | SPOT peptide array binding signal intensity
29 | B1 | 3890

What follows are binders tested against CaMyo5 in the same assay as above.
In short: as §1

Row | Binder | SPOT peptide array binding signal intensity
30 | B1 | 4

What follows are binders tested against CaNbp2 in the same assay as above.
In short: as §1

Row | Binder | SPOT peptide array binding signal intensity
31 | B1 | 112

The binders below were run against CaRvs167 in the same assay as above.
In short: as §1

Row | Binder | SPOT peptide array binding signal intensity
32 | B1 | 303

Each binder was assayed against CaRvs167-3 in the same assay as above.
In short: as §1

Row | Binder | SPOT peptide array binding signal intensity
33 | B1 | 4.5

These binders were tested against CaSho1 in the same assay as above.
In short: as §1

Row | Binder | SPOT peptide array binding signal intensity
34 | B1 | 60

The binders below were run against CaSla1-D1-D2 in the same assay as above.
In short: as §1

Row | Binder | SPOT peptide array binding signal intensity
35 | B1 | 1220

These binders were tested against CaSla1-D3 in the same assay as above.
In short: as §1

Row | Binder | SPOT peptide array binding signal intensity
36 | B1 | 6

What follows are binders tested against ScAbp1 in the same assay as above.
In short: as §1

Row | Binder | SPOT peptide array binding signal intensity
37 | B1 | 147
